TSHR ag: activates the human thyroid stimulating hormone receptor; P16473; HEK293-CNG-TSHR cells (CNG channel as cAMP sensor), membrane potential dye, cAMP; Potency, µM (top dose mostly 57.1 µM), inactives show at the top dose activation, most hits filed as activators; 73,000 compounds, 0.48% hits; active = well fitted activation curve with a large enough effect in the main read-out, with a control signal flat, not every such curve was filed as active; inconclusive = small, poorly fitted or top-dose-only effect, or a change in a side signal; inactive = no such curve, though single readings can be large or run the other way; % of control where 0% means no effect;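 also: the control signal comes from parental cells without the receptor; potency is read from the fitted curve at half-maximal effect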
Target sequence (P16473 whole entry, looked up): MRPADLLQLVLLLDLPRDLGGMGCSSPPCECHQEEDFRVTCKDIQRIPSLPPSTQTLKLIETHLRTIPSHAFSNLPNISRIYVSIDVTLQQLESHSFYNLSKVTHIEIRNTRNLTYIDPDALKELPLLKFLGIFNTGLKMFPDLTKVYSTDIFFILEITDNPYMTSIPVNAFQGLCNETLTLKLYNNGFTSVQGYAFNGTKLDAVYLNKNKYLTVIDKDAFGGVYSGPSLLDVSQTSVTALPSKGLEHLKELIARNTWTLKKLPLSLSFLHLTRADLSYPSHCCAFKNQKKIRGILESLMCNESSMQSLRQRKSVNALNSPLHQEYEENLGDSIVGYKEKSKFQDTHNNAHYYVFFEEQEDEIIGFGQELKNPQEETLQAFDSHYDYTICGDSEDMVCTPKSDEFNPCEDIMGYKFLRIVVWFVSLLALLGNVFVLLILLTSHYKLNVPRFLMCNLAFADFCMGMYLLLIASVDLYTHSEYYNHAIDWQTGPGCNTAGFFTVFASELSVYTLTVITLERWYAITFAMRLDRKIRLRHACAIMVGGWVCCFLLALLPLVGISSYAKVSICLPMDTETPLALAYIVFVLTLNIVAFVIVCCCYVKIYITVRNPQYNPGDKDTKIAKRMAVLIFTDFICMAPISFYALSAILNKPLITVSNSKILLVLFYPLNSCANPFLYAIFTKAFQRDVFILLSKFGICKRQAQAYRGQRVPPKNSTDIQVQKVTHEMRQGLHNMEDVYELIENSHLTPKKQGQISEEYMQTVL
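HEK 293 cells stably expressing TSHR and a cAMP-gated CNG channel; parental CNG-only cells as counterscreen. Cells preloaded 60 min with membrane potential dye plus 100 uM RO 20-1724, then compound 30 min; fluorescence read at 590 nm.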
HEK293 cAMP cs: counter-screen for TSHR agonists: cAMP increase in parental HEK293; 73,000 compounds, 2.5% hits; parental HEK293 CNG cAMP sensor, membrane potential fluorescence; Potency, µM (doses to about 57.1 µM), for inactives: at the top dose activation, actives largely listed as activators; AID 938; also: potency is read from the fitted curve at half-maximal effect; % of control where 0% means no effect; nearly all actives have a fitted effect of over 55% in size
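Counterscreen for endogenous-receptor signalling: CNG-channel HEK 293 cells report cAMP rise by membrane depolarization. After 60 min dye equilibration with 100 uM RO 20-1724, compounds incubated 30 min before bottom-read fluorescence at 590 nm.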
GFP derepression: epigenetic GFP locus derepression in mouse cells. 68,000 compounds, 0.09% hits. Potency, µM (doses to about 46.1 µM), for the others: at the highest dose GFP derepression (activation). mouse C127i GFP locus derepression, cytometry, 30 h; also: % of control where 0% means no effect
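Read-out is the number of GFP-positive cells, scored as fluorescent objects 20 to 120 um wide, reflecting derepression of a silenced CMV-GFP reporter in murine C127i cells after 30 h compound exposure at 37 C.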
UbGFP stabilizer: ubiquitin-GFP accumulation via proteasome inhibition; Ubiquitin-GFP reporter cells, proteasome inhibition, GFP fluorescence; response scale: untreated = 0%, 10 µM MG-132 = 100%; Potency, µM (highest dose often 45.9 µM), inactives show at the top dose activation (GFP accumulation), actives largely listed as activators; 67,000 tested, under 10 active; active = well fitted activation curve with a large enough effect, not every such curve was filed as active; inconclusive = small, poorly fitted or top-dose-only effect, or another doubt; inactive = no such curve, though single readings can be large or run the other way; also: potency is read from the fitted curve at half-maximal effect
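U2OS Ub(G76V)-GFP reporter; O/N plating, 0.5% FBS; cpd 46 uM–2.9 nM, 4 h, 37 °C; GFP+ cell count, 488/515 nm; norm. to basal vs 10 uM MG-132; CRC fit.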
HBB splice mod: alters splicing of the hemoglobin beta chain; Potency, µM (titrated, usually from 46.1 µM), without a hit: at the highest dose activation, hits mostly activators; 65,000 compounds, 0.06% hits; HBB splicing reporter cell assay, activation; EGFP reporter with mutant IVS2-654 intron; response scale: normalised to 500 nM splice-correcting PNA; AID 925; also: potency is read from the fitted curve at half-maximal effect; 0% is about no effect
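HeLa cells stably expressing EGFP interrupted by mutant beta-globin intron 2 (IVS2-654), 500/well in 2% FCS. Treated with compound for 2 days at 37C. Splicing correction scored as total well GFP intensity (488 nm excitation, 500-520 nm emission); 500 nM antisense PNA served as control.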
* hit, by the source's call; [ ] = dose if it differs, or a comment. This is a sample that favours compounds with a hit; in the whole collection about 3% have one here. Unless noted, calls follow the shape of the dose curve; as a rule, active = well fitted curve in the direction sought with a large enough effect; inconclusive = small, poorly fitted or top-dose-only effect, or another doubt; inactive = no such curve, though single readings can be large; an effect the other way counts as inactive or inconclusive.

How did CCOC(=O)N1CCN(S(=O)(=O)c2ccc(C)cc2)C1c1ccccc1 (stereo not given) do in these assays?
TSHR ag: inconclusive; HEK293 cAMP cs: 12.6µM*; GFP derepression: -0.3%; UbGFP stabilizer: 23.6%; HBB splice mod: -0.1%[9.22 µM]

What do the screens show for `Cc1ccc(-c2nc3nc4ccccc4nc3n2Cc2ccco2)cc1`?
TSHR ag: inconclusive; HEK293 cAMP cs: 25.1µM*; GFP derepression: 0.0%; UbGFP stabilizer: 2.6%; HBB splice mod: 3.2%[57.5 µM]

What do the screens show for `COc1cccc(Oc2cn[nH]c2-c2ccc(O)cc2O)c1`?
TSHR ag: inconclusive; HEK293 cAMP cs: 1µM*; GFP derepression: 0.0%; UbGFP stabilizer: -2.6%; HBB splice mod: 0.3%[0.369 µM]

What do the screens show for `O=C(c1ccco1)N(CC1CCCO1)c1nc(-c2ccccc2)cs1` (stereo not given)?
TSHR ag: inconclusive; HEK293 cAMP cs: inconclusive; GFP derepression: -5.5%; UbGFP stabilizer: 3.0%; HBB splice mod: -2.8%

Results for O=C1CSC2=NCN(c3ccc4c(c3)OCO4)CN12 ?
TSHR ag: -4.2%[11.4 µM]; HEK293 cAMP cs: -8.9%[11.4 µM]; GFP derepression: 1.5%; UbGFP stabilizer: 9.1%[9.17 µM]; HBB splice mod: -2.1%[0.0738 µM]

Results for N#Cc1ccc2ccn(CC(=O)NC3CCCCCC3)c2c1 ?
TSHR ag: inconclusive; HEK293 cAMP cs: 3.16µM*; GFP derepression: -3.4%; UbGFP stabilizer: 2.7%

Results for Cn1c(Cn2nnc3ccccc32)nnc1SCC(=O)NCc1ccc2c(c1)OCO2 ?
TSHR ag: -3.2%; HEK293 cAMP cs: 8.3%; GFP derepression: 0.0%; UbGFP stabilizer: 3.2%; HBB splice mod: -0.2%[57.5 µM]

Results for COC(=O)c1ccc(CSc2nc(-c3ccccc3)cs2)o1 ?
TSHR ag: inconclusive; HEK293 cAMP cs: 39.8µM*; GFP derepression: 1.9%; UbGFP stabilizer: 2.5%; HBB splice mod: 0.1%[57.5 µM]

Results for COC(=O)c1cn(CC(=O)NC2CCCCC2)c2ccccc12 ?
TSHR ag: 9.7%; HEK293 cAMP cs: 1.7%; GFP derepression: -0.1%; UbGFP stabilizer: -2.4%

How did COC(=O)[C@@]1(Cc2ccc(F)cc2)[C@H]2c3cc(C(=O)N4CCCC4)n(Cc4ccc(C)o4)c3C[C@H]2CN1C(=O)c1ccccc1 do in these assays?
TSHR ag: inconclusive; HEK293 cAMP cs: 31.6µM*; HBB splice mod: -0.9%

Results for NC(N)=N/N=C(/c1ccccc1)c1ccc(O)cc1O ?
TSHR ag: 4.4%[11.4 µM]; HEK293 cAMP cs: 13.0%[11.4 µM]; GFP derepression: -6.7%[9.22 µM]; UbGFP stabilizer: -5.4%[9.17 µM]; HBB splice mod: 0.3%[9.22 µM]

How did c1ccc(COn2c(-c3ccccc3)nc3c2CCc2nonc2-3)cc1 do in these assays?
TSHR ag: inconclusive; HEK293 cAMP cs: 25.1µM*; GFP derepression: 2.2%; UbGFP stabilizer: -1.4%; HBB splice mod: -2.1%[0.369 µM]

How did Cc1cc2oc(=O)cc(CN3CCCCC3C)c2c(C)c1Cl (stereo not given) do in these assays?
TSHR ag: inconclusive; HEK293 cAMP cs: 25.1µM*; GFP derepression: 2.6%; UbGFP stabilizer: 5.2%; HBB splice mod: -0.9%[57.5 µM]

How did Cn1c(SCC(=O)NCc2ccco2)nc2ccccc2c1=O do in these assays?
TSHR ag: 10.4%; HEK293 cAMP cs: 20.8%; GFP derepression: 0.0%; UbGFP stabilizer: 0.2%

What do the screens show for `Fc1ccc(C(c2nnnn2Cc2ccccc2)N2CCSCC2)cc1` (stereo not given)?
TSHR ag: inconclusive; HEK293 cAMP cs: 12.6µM*; GFP derepression: 0.0%; UbGFP stabilizer: -6.7%

Results for COc1ccc(OC)c(S(=O)(=O)n2ccnc2)c1 ?
TSHR ag: 2.1%; HEK293 cAMP cs: 6.9%; UbGFP stabilizer: -4.4%; HBB splice mod: -0.4%

Results for CC1(C)CC(=O)C2=C(C1)NC(SCC(=O)Nc1ccccc1)=C(C#N)C2c1ccco1 (stereo not given) ?
TSHR ag: inconclusive; HEK293 cAMP cs: 15.8µM*; GFP derepression: -5.3%; UbGFP stabilizer: 1.1%; HBB splice mod: -0.8%

Results for Cc1cccnc1NCc1ccc(O)c2ncccc12 ?
TSHR ag: 0.2%; HEK293 cAMP cs: 4.3%; GFP derepression: 10µM*; UbGFP stabilizer: 2.0%
